Data from PubChem BioAssay (EPA / NIEHS).
The source made the active and inactive calls. The calls were made as follows: active = hit-call score of the fitted dose curve at least 0.9, where 1 is the maximum; inactive = score below 0.9.

Each compound was assayed on JUN Transcription Factor, JUN (gene 3725) (assay: LTEA_HepaRG_JUN: Life Technologies and Expression Analysis (LTEA) Assay for JUN Transcription Factor using HepaRG (AID 2283513)). Conditions: mRNA level, 48 h; actives raise or lower the signal.
How it was run: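 mRNA measured by TaqMan qRT-PCR after 48 h chemical exposure of HepaRG cultures; normalization to three housekeeping genes. Duplicate eight-point half-log curves from 100 uM in 0.5% DMSO; gain or loss fitted against DMSO baseline.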
In the case of `Cc1ccccc1O`, the outcome is reported as “inactive”. `O=NN(c1ccccc1)c1ccccc1` was tested, and the outcome was “inactive”. For `Cc1ccccc1CO[C@@H]1C[C@@]2(C(C)C)CC[C@]1(C)O2`, the outcome was “inactive”. In the case of `CCC(C)(CC)c1cc(NC(=O)c2c(OC)cccc2OC)on1`, the outcome is reported as “inactive”. In the case of `CCOCCOC(C)=O`, the outcome is reported as “inactive”. In the case of `CC1=C2C[C@H]3[C@@H](CC=C4C[C@@H](O)CC[C@@]43C)[C@@H]2CC[C@]12O[C@@H]1C[C@H](C)CN[C@H]1[C@H]2C`, the outcome is reported as “inactive”. In the case of `Cc1ccccc1[N+](=O)[O-]`, the outcome is reported as “inactive”. In the case of `CC(c1ccc(O)cc1)(c1ccc(O)cc1)c1ccc(O)cc1`, the AC50 is reported as 82.9 µM (active). For `Cc1cccc([N+](=O)[O-])c1`, the outcome was “inactive”. In the case of `CO/C=C(/C(=O)OC)c1ccccc1COc1cccc(C(F)(F)F)n1`, the AC50 is reported as 50 µM (active). In the case of `C[C@]12CCC(=O)C=C1CC[C@@H]1[C@@H]2CC[C@]2(C)C(=O)CC[C@@H]12`, the outcome is reported as “inactive”. For `Cc1ccc(O)c(C)c1`, the outcome was “inactive”. With `CN(C)CCO` the outcome was “inactive”. With `O=C(O)C(F)(F)C(F)(F)C(F)(F)C(F)(F)C(F)(F)C(F)(F)C(F)(F)C(F)(F)C(F)(F)F` the AC50 was 50 µM (active). `CN(C)c1nc(=O)n(C2CCCCC2)c(=O)n1C` was tested, and the outcome was “inactive”. For `CCOP(=S)(OCC)SCSC(C)(C)C`, the outcome was “inactive”. For `Oc1c(Cl)c(Cl)c(Cl)c(Cl)c1Cl`, the outcome was “inactive”. With `ClC1=C(Cl)[C@]2(Cl)[C@@H]3[C@@H]4C[C@@H]([C@H]5O[C@@H]45)[C@@H]3[C@@]1(Cl)C2(Cl)Cl` the outcome was “inactive”. `O=S(=O)(O)C(F)(F)C(F)(F)C(F)(F)C(F)(F)F` was tested, and the outcome was “inactive”. For `CCC(C)c1cc([N+](=O)[O-])cc([N+](=O)[O-])c1O` (stereo not drawn), the outcome was “inactive”. `ClC(Cl)=C(c1ccc(Cl)cc1)c1ccc(Cl)cc1` was tested, and the outcome was “inactive”. With `CC#Cc1cc(C)nc(Nc2ccccc2)n1` the outcome was “inactive”. For `C=CC(N)=O`, the outcome was “inactive”. In the case of `CCCCCCCCCc1ccc(O)cc1`, the outcome is reported as “inactive”. With `CCC(C)(c1ccc(O)cc1)c1ccc(O)cc1` the outcome was “inactive”. With `CC(C)(c1ccccc1)c1ccc(O)cc1` the outcome was “inactive”. With `CCOC(=O)C(O)(c1ccc(Cl)cc1)c1ccc(Cl)cc1` the outcome was “inactive”. For `CCNc1nc(NC(C)C)nc(SC)n1`, the outcome was “inactive”. For `Nn1cnnc1`, the outcome was “inactive”. With `O=C(O)C(F)(F)C(F)(F)C(F)(F)C(F)(F)C(F)(F)C(F)(F)C(F)(F)C(F)(F)F` the AC50 was 68.2 µM (active). For `Oc1ccc(C(c2ccc(O)cc2)(C(F)(F)F)C(F)(F)F)cc1`, the AC50 was 92.4 µM (active). In the case of `CCCCCCCCOC(=O)c1ccccc1C(=O)OCCCCCCCC`, the outcome is reported as “inactive”.

The compounds below were run on Lipase C (LIPC), LIPC (gene 3990) (assay: LTEA_HepaRG_LIPC: Life Technologies and Expression Analysis (LTEA) Assay for Lipase C (LIPC) using HepaRG (AID 2283514)). Conditions: mRNA level, 48 h; actives raise or lower the signal.
How it was run: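 LIPC expression was quantified by qRT-PCR against three housekeeping genes (ACTB, GAPDH, POLR2A). Differentiated human HepaRG cells received eight half-log doses (top 100 uM, 0.5% DMSO) in duplicate for 48 h; fitting bidirectional relative to DMSO.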
In the case of `Cc1ccccc1O`, the outcome is reported as “inactive”. With `O=NN(c1ccccc1)c1ccccc1` the outcome was “inactive”. For `Cc1ccccc1CO[C@@H]1C[C@@]2(C(C)C)CC[C@]1(C)O2`, the outcome was “inactive”. For `CCC(C)(CC)c1cc(NC(=O)c2c(OC)cccc2OC)on1`, the outcome was “inactive”. In the case of `CCOCCOC(C)=O`, the outcome is reported as “inactive”. With `CC1=C2C[C@H]3[C@@H](CC=C4C[C@@H](O)CC[C@@]43C)[C@@H]2CC[C@]12O[C@@H]1C[C@H](C)CN[C@H]1[C@H]2C` the outcome was “inactive”. In the case of `Cc1ccccc1[N+](=O)[O-]`, the outcome is reported as “inactive”. With `CC(c1ccc(O)cc1)(c1ccc(O)cc1)c1ccc(O)cc1` the outcome was “inactive”. `Cc1cccc([N+](=O)[O-])c1` was tested, and the outcome was “inactive”. In the case of `CO/C=C(/C(=O)OC)c1ccccc1COc1cccc(C(F)(F)F)n1`, the AC50 is reported as 22.6 µM (active). `Cc1ccc(O)c(C)c1` was tested, and the outcome was “inactive”. `CN(C)CCO` was tested, and the outcome was “inactive”. With `O=C(O)C(F)(F)C(F)(F)C(F)(F)C(F)(F)C(F)(F)C(F)(F)C(F)(F)C(F)(F)C(F)(F)F` the AC50 was 21.1 µM (active). In the case of `CN(C)c1nc(=O)n(C2CCCCC2)c(=O)n1C`, the AC50 is reported as 12 µM (active). For `CCOP(=S)(OCC)SCSC(C)(C)C`, the outcome was “inactive”. With `Oc1c(Cl)c(Cl)c(Cl)c(Cl)c1Cl` the AC50 was 4.24 µM (active). With `ClC1=C(Cl)[C@]2(Cl)[C@@H]3[C@@H]4C[C@@H]([C@H]5O[C@@H]45)[C@@H]3[C@@]1(Cl)C2(Cl)Cl` the outcome was “inactive”. For `O=S(=O)(O)C(F)(F)C(F)(F)C(F)(F)C(F)(F)F`, the outcome was “inactive”. `CCC(C)c1cc([N+](=O)[O-])cc([N+](=O)[O-])c1O` (stereo not drawn) was tested, and the AC50 was 1.83 µM (active). In the case of `ClC(Cl)=C(c1ccc(Cl)cc1)c1ccc(Cl)cc1`, the outcome is reported as “inactive”. In the case of `CC#Cc1cc(C)nc(Nc2ccccc2)n1`, the AC50 is reported as 15.3 µM (active). For `C=CC(N)=O`, the outcome was “inactive”. For `CCCCCCCCCc1ccc(O)cc1`, the outcome was “inactive”. `CCC(C)(c1ccc(O)cc1)c1ccc(O)cc1` was tested, and the outcome was “inactive”. `CC(C)(c1ccccc1)c1ccc(O)cc1` was tested, and the AC50 was 83.6 µM (active). With `CCOC(=O)C(O)(c1ccc(Cl)cc1)c1ccc(Cl)cc1` the outcome was “inactive”. For `CCNc1nc(NC(C)C)nc(SC)n1`, the AC50 was 61.1 µM (active). For `Nn1cnnc1`, the outcome was “inactive”. With `O=C(O)C(F)(F)C(F)(F)C(F)(F)C(F)(F)C(F)(F)C(F)(F)C(F)(F)C(F)(F)F` the AC50 was 94.5 µM (active). With `Oc1ccc(C(c2ccc(O)cc2)(C(F)(F)F)C(F)(F)F)cc1` the outcome was “inactive”. With `CCCCCCCCOC(=O)c1ccccc1C(=O)OCCCCCCCC` the outcome was “inactive”.
